Inconclusive results are not listed. Active and inactive are the calls of the source. Unless noted, calls come from the whole dose curve; as a rule, active = well fitted curve in the direction sought with a large enough effect in the repeat runs; inconclusive = weak or mixed curves; inactive = no such curve, though single readings can be large; an effect the other way counts as inactive or inconclusive.
Key:
[1] = qHTS assay for small molecules that induce genotoxicity in human embryonic kidney cells expressing luciferase-tagged ATAD5 (AID 651632); note: nearly all actives have a fitted effect of over 15% in size
In short: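 Test compounds were delivered by pin tool onto HEK293T reporter cells (2,000/well) expressing ATAD5 fused to luciferase. After 16 hr at 37C, 5% CO2, Amplite was added for 30 min at room temperature and luminescence was measured.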

[2] = qHTS assay for small molecule agonists of the p53 signaling pathway - cell viability (AID 651633; calls by dose curve;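 note: p53RE-bla HCT reporter cells with a stable beta-lactamase p53 reporter; series mostly up to about 83 µM; nearly all actives have a fitted effect of over 30% in size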)
In short: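 p53RE-bla cells, seeded at 4,000 per well and rested 5 h at 37 C/5% CO2, received compounds in DMSO for 16 h at 37 C. CellTiter-Glo was then added, and luminescence was read after 30 min at room temperature to gauge cytotoxicity.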

[3] = qHTS assay for small molecules that induce genotoxicity in human embryonic kidney cells expressing luciferase-tagged ATAD5 - cell viability (AID 651634; calls by dose curve; note: nearly all actives have a fitted effect of over 25% in size)
In short: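 Quantitative high-throughput format. HEK293T cells expressing ATAD5 fused to luciferase were plated at 2,000 cells/well and treated 15.5 hr with compound versus DMSO. Viability was determined by fluorescent live-cell protease substrate, 30 min at 37C.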

[4] = qHTS assay for small molecule disruptors of the mitochondrial membrane potential - cell viability (AID 720634; calls by dose curve;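 note: human HepG2 liver cancer cells; series mostly up to about 83 µM; nearly all actives have a fitted effect of over 20% in size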)
In short: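 Same-well counter-screen: following the MMP dye addition, CellTiter-Glo was added to 1 hr compound-treated HepG2 cells and luminescence read after 30 min at room temperature.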

[5] = qHTS assay for small molecule disruptors of the mitochondrial membrane potential (AID 720635)
In short: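 HepG2 cells (2,000/well) attached overnight at 37C, then took compound for 1 hr at 37C, 5% CO2. Mito-MPS dye was added for 30 min; fluorescence was read at 490/535 nm (monomers) and 540/590 nm (aggregates).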

[6] = qHTS assay to test for compound auto fluorescence at 590 nm (red) in HepG2 cells (AID 720674)
In short: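 Rose Bengal sodium served as the red fluorophore standard. HepG2 monolayers (overnight attachment, MEM with 10% FBS) were exposed to test compounds for 1 hr at 37 C and read at Ex 540/Em 590 nm.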

[7] = qHTS assay to test for compound auto fluorescence at 535 nm (green) in HepG2 cells (AID 720675)
[8] = qHTS assay to test for compound auto fluorescence at 460 nm (blue) in HEK293 cells (AID 720678)
In short: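 HEK293, 2,000 cells/well, 10% dialyzed FBS; attach 4-5 hr 37C; pin compound or DMSO; o/n 37C/5% CO2; fluorescence 405/460 nm; triamterene-equivalent units.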

[9] = qHTS assay to test for compound auto fluorescence at 590 nm (red) in HEK293 cells (AID 720679)
In short: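 Intensity at 540nm excitation and 590nm emission is reported as Rose Bengal sodium-equivalent autofluorescence. Measurements followed overnight exposure (37C, 5% CO2) of HEK293 cells, 2,000 per well, to 23 nL compound.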

[10] = qHTS assay to test for compound auto fluorescence at 535 nm (green) in HEK293 cells (AID 720680)
[11] = qHTS assay to test for compound auto fluorescence at 460 nm (blue) in HEK293 cell free culture (AID 720681)
In short: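 Test compounds were pinned into cell-free culture medium (DMEM with 10% FBS) and fluorescence was read directly at Ex/Em 405/460 nm. Signals were expressed as fluorescence equivalents of triamterene, with DMSO vehicle as control.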

[12] = qHTS assay to test for compound auto fluorescence at 535 nm (green) in HEK293 cell free culture (AID 720682)
In short: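 Cell-free medium (DMEM, 10% FBS) receives compound or DMSO by pintool. Plate read directly at Ex 485/Em 535 nm. Signal converted to fluorescein equivalency.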

[13] = qHTS assay to test for compound auto fluorescence at 590 nm (red) in HepG2 cell free culture (AID 720684)
In short: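 Ex 540 / Em 590 nm read of compound in cell-free MEM (10% FBS). Rose Bengal sodium reference.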

[14] = qHTS assay to test for compound auto fluorescence at 460 nm (blue) in HepG2 cell free culture (AID 720685)
In short: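 Cell-free plates of MEM plus 10% FBS received 23 nL compound or DMSO vehicle; blue-channel (405/460 nm) intensity scored against triamterene as reference fluorophore.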

[15] = qHTS assay to test for compound auto fluorescence at 535 nm (green) in HepG2 cell free culture (AID 720686)
[16] = qHTS assay to test for compound auto fluorescence at 460 nm (blue) in HepG2 cells (AID 720687)
In short: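 Cells (2,000/well in MEM with 10% FBS) attached overnight at 37 C, then were exposed to compound or DMSO for 1 hr at 37 C, 5% CO2. Fluorescence read at Ex/Em 405/460 nm, expressed as triamterene-equivalent signal.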

[17] = biological target: Glucocorticoid receptor (Homo sapiens) (UniProt P04150); assay: qHTS assay to identify small molecule agonists of the glucocorticoid receptor (GR) signaling pathway (AID 720691; active = well fitted activation curve with a large enough effect in the signal ratio in the repeat runs, not every such curve was filed as active; the % refers to the signal ratio)
Sequence of Glucocorticoid receptor (Homo sapiens) (P04150 whole entry, looked up): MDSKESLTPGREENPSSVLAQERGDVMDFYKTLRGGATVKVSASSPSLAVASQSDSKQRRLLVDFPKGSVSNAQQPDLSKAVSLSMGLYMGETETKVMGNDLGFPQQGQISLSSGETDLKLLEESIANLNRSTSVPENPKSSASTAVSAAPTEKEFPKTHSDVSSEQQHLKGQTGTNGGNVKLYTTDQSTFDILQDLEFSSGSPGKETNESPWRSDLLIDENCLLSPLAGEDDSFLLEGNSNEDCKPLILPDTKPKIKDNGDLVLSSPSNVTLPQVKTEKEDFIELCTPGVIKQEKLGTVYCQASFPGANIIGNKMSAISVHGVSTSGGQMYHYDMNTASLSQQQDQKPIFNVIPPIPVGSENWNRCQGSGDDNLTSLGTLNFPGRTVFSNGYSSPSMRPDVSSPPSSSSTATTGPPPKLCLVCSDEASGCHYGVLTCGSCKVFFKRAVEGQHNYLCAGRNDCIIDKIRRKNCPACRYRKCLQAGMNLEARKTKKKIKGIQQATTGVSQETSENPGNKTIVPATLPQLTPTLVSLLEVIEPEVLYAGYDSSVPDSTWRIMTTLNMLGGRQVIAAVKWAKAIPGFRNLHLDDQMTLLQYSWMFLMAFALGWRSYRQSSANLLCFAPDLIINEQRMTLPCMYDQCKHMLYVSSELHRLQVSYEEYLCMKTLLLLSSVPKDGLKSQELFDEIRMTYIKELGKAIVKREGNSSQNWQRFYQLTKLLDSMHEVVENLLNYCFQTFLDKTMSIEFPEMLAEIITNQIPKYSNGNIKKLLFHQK
In short: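 A HeLa cervical cancer line expressing GR and a glucocorticoid response element-driven beta-lactamase gene is treated with compounds for 18 h; LiveBLAzer B/G FRET substrate is then applied and fluorescence read.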

[18] = qHTS assay for identifying genotoxic compounds that show differential cytotoxicity against isogenic chicken DT40 cell lines with known DNA damage response pathways - wild type cell line (AID 743012); note: potency is the fitted concentration of half-maximal effect; nearly all actives have a fitted effect of over 60% in size
In short: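 300 wt DT40 cells/well; cpd (DMSO) pintool-transferred after ~0.5 h at 37 C/5% CO2; 40 h incubation; CellTiter-Glo added, 30 min RT; luminescence read.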

[19] = qHTS assay for identifying genotoxic compounds that show differential cytotoxicity against isogenic chicken DT40 cell lines with known DNA damage response pathways - Rev3 mutant cell line (AID 743014); note: potency is the fitted concentration of half-maximal effect; nearly all actives have a fitted effect of over 55% in size
[20] = qHTS assay for identifying genotoxic compounds that show differential cytotoxicity against isogenic chicken DT40 cell lines with known DNA damage response pathways - Rad54/Ku70 mutant cell line (AID 743015); note: potency is the fitted concentration of half-maximal effect; nearly all actives have a fitted effect of over 60% in size
[21] = qHTS assay to identify small molecule antagonists of the thyroid receptor (TR) signaling pathway - cell viability counter screen (AID 743064); note: potency is the fitted concentration of half-maximal effect; nearly all actives have a fitted effect of over 50% in size
In short: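 GH3.TRE-Luc cells, 4 h pre-plating; cpd + T3 1 nM final; 37 °C 23.5 h; CellTiter-Fluor 30 min; fluorescence read.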

[22] = qHTS assay to identify small molecule antagonists of the thyroid receptor (TR) signaling pathway (AID 743065); note: potency is the fitted concentration of half-maximal effect; nearly all actives have a fitted effect of over 55% in size
In short: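 GH3.TRE-Luc rat pituitary cells carrying two TR response elements driving luciferase were plated for 4 h, given compound plus 1 nM T3 (final), and incubated 23.5 h at 37 C. ONE-Glo luminescence measured reporter inhibition; CellTiter-Fluor fluorescence tracked cytotoxicity.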

[23] = qHTS assay to identify small molecule antagonists of the estrogen receptor alpha (ER-alpha) signaling pathway - cell viability counter screen (AID 743074; calls by dose curve;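 note: HEK293 cells carrying ER-alpha-UAS-bla reporter stimulated with 17beta-estradiol; nearly all actives have a fitted effect of over 45% in size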)
[24] = biological target: Estrogen receptor (Homo sapiens) (UniProt P03372); assay: qHTS assay to identify small molecule agonists of the estrogen receptor alpha (ER-alpha) signaling pathway (AID 743075; calls by dose curve;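 note: HEK293 GripTite cells with ER-alpha and UAS-driven beta-lactamase reporter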)
Sequence of Estrogen receptor (Homo sapiens) (P03372 whole entry, looked up): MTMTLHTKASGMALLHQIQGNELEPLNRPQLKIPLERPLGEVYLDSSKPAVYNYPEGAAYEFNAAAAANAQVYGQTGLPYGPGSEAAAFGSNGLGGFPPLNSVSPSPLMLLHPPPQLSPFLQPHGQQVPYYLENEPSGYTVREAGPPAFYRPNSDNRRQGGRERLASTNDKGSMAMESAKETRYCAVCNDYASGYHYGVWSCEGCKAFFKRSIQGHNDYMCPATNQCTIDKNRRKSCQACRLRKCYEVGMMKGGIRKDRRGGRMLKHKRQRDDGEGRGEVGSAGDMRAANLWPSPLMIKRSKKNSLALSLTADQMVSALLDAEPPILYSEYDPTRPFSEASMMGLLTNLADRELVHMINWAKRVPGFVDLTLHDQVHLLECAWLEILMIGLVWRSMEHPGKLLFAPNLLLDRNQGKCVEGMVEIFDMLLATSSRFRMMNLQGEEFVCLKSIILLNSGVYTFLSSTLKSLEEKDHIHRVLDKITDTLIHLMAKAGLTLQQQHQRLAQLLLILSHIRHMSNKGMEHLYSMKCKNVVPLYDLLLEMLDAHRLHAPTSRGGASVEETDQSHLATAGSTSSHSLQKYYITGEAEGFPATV

[25] = qHTS assay to identify small molecule antagonists of the estrogen receptor alpha (ER-alpha) signaling pathway using the BG1 cell line - cell viability counter screen (AID 743081);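 note: compound given together with 17beta-estradiol as the ER stimulus; series mostly up to about 70 µM; nearly all actives have a fitted effect of over 45% in size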
Aromatase (Homo sapiens) = Aromatase (Homo sapiens) (UniProt P11511); assay: qHTS assay to identify aromatase inhibitors (AID 743083); note: series mostly up to about 70 µM; nearly all actives have a fitted effect of over 55% in size
Sequence of Aromatase (Homo sapiens) (P11511 whole entry, looked up): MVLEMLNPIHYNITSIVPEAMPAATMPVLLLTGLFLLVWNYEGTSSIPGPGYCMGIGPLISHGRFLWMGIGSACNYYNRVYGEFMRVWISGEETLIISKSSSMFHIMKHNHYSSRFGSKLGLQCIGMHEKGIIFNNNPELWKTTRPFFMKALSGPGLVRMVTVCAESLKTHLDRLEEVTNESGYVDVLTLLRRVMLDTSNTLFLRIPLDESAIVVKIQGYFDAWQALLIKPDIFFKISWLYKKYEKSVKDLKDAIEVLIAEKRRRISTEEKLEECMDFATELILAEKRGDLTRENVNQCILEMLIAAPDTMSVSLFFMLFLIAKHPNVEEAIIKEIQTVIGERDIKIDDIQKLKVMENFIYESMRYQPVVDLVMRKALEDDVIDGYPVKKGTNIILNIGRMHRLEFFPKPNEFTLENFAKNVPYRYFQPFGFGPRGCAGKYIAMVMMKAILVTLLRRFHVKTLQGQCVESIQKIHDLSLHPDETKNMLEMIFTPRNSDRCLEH

[26] = qHTS assay to identify aromatase inhibitors - cell viability counter screen (AID 743084);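 note: cells stimulated with testosterone during compound exposure; nearly all actives have a fitted effect of over 55% in size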
[27] = biological target: Aryl hydrocarbon receptor (Homo sapiens) (UniProt P35869); assay: qHTS assay to identify small molecule that activate the aryl hydrocarbon receptor (AhR) signaling pathway (AID 743085); note: potency is the fitted concentration of half-maximal effect; nearly all actives have a fitted effect of over 15% in size
Sequence of Aryl hydrocarbon receptor (Homo sapiens) (P35869 whole entry, looked up): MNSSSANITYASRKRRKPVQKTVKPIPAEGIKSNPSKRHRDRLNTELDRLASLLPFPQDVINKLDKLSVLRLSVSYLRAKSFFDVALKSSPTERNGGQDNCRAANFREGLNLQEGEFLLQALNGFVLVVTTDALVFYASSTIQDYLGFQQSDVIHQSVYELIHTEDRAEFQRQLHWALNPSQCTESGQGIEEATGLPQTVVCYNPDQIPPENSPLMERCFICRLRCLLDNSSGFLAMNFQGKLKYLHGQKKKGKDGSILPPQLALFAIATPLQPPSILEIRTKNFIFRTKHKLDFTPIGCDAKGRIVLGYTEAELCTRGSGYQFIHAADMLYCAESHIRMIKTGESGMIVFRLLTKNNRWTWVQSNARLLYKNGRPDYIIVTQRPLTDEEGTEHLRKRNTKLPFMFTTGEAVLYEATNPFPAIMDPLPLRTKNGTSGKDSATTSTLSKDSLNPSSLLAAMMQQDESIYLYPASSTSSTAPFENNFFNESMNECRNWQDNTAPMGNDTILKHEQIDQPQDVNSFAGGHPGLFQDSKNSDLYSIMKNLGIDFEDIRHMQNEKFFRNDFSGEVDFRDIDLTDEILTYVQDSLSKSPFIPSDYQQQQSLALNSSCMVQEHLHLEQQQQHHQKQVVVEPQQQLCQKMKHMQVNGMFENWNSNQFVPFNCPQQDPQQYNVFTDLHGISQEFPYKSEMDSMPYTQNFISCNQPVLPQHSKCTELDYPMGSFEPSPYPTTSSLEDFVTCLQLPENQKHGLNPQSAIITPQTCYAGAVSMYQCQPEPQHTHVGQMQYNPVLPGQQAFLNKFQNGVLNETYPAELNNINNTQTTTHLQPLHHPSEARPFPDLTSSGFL
In short: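 Luminescence read-out: ONE-Glo reagent, 30 min at room temperature, in HG2L7.5c1 HepG2 reporter cells treated 24 h at 37C. Viability was measured beforehand by CellTiter-Fluor fluorescence after 30 min at 37C.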

[28] = biological target: Acetylcholinesterase (Homo sapiens) (UniProt P22303); assay: Acetylcholinesterase (AChE) small molecule antagonists: enzyme-based qHTS assay (AID 1347397; calls by dose curve; note: nearly all actives have a fitted effect of over 55% in size); details: Potency: AChE enzyme activity inhibition; outcome: AChE enzyme activity inhibition
Sequence of Acetylcholinesterase (Homo sapiens) (P22303 whole entry, looked up): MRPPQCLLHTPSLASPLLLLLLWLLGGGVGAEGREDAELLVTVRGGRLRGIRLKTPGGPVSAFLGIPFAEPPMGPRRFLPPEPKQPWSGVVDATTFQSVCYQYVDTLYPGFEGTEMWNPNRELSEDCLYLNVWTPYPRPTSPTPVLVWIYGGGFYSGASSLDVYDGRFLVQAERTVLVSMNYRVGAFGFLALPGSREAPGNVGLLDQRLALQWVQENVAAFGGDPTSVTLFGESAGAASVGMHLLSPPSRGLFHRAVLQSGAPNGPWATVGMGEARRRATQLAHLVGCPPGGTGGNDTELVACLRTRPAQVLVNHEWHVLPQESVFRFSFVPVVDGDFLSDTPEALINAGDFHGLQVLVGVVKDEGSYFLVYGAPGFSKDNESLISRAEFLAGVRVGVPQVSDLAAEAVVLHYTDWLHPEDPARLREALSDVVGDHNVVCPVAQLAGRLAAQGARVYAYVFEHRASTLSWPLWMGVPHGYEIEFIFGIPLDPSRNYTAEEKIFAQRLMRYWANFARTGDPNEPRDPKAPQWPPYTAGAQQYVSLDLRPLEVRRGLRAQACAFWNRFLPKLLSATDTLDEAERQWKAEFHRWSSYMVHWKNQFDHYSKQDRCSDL
In short: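 Compound or DMSO vehicle was pin-transferred onto recombinant human AChE (50 mU/mL as dispensed) and left 30 min at room temperature. Acetylthiocholine with DTNB then started the reaction, read colorimetrically 10 min later.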

[29] = biological target: Acetylcholinesterase (Homo sapiens) (UniProt P22303); assay: Acetylcholinesterase (AChE) small molecule antagonists: fluorescence cell-based qHTS assay (AID 1347398; calls by dose curve; note: nearly all actives have a fitted effect of over 50% in size); details: Potency: AChE activity; outcome: AChE activity
In short: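 Using neuroblastoma SH-SY5Y cells as the enzyme source, test chemicals are preincubated 30 min at 37 C; AChE-driven acetylthiocholine cleavage is then quantified by thiocholine-dependent Thiolite Green fluorescence after 40 min at room temperature.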

[30] = biological target: Acetylcholinesterase (Homo sapiens) (UniProt P22303); assay: Acetylcholinesterase (AChE) small molecule antagonists: enzyme-based qHTS assay with human liver microsomes (AID 1347399; calls by dose curve; note: nearly all actives have a fitted effect of over 60% in size); details: Potency: qHTS inhibition; outcome: qHTS inhibition
In short: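 Recombinant human AChE (50 mU/mL in the enzyme mix) and human liver microsomes (0.25 mg/mL final) were preincubated with compound and NADPH (0.25 mg/mL final) for 30 min at 37 C. Acetylthiocholine/DTNB was then added; thiocholine was read colorimetrically after 10 min at room temperature.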

[31] = qHTS assay for small molecule agonists of the p53 signaling pathway (AID 651631; calls by dose curve; note: nearly all actives have a fitted effect of over 15% in size)
In short: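 p53RE-bla HCT-116 cells; compounds 16 h, 37 °C; LiveBLAzer B/G FRET substrate 2 h RT; fluorescence intensity read-out, qHTS format.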

[32] = qHTS assay to identify small molecule antagonists of the glucocorticoid receptor (GR) signaling pathway - cell viability counter screen (AID 720693); note: nearly all actives have a fitted effect of over 55% in size
[33] = qHTS assay to identify small molecule antagonists of the androgen receptor (AR) signaling pathway - cell viability counter screen (AID 743033; note: nearly all actives have a fitted effect of over 45% in size)
[34] = qHTS assay to identify small molecule antagonists of the androgen receptor (AR) signaling pathway using the MDA cell line - cell viability counter screen (AID 743041; note: nearly all actives have a fitted effect of over 45% in size)
In short: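 In this qHTS counter assay, fluorescence intensity after CellTiter-Fluor addition indicated viability of MDA-kb2 AR-luc cells given compounds and R1881 for 16 h at 37C.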

[35] = tested on: thyroid hormone receptor (rat, GH3 cells); assay: qHTS assay to identify small molecule agonists of the thyroid receptor (TR) signaling pathway (AID 743066; calls by dose curve)
[36] = biological target: Estrogen receptor (Homo sapiens) (UniProt P03372); assay: qHTS assay to identify small molecule antagonists of the estrogen receptor alpha (ER-alpha) signaling pathway (AID 743069; active = well fitted curve in the direction sought with a large enough effect in the signal ratio in the repeat runs, not every such curve was filed as active; the % refers to the signal ratio)
In short: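 A 17beta-estradiol challenge was applied right after compound transfer to ER-alpha-UAS-bla HEK293 cells previously kept in charcoal-stripped serum. Plates stood 18 hr at 37C and 5% CO2; fluorescence was read following 2 hr FRET substrate loading at room temperature.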

[37] = biological target: Estrogen receptor (Homo sapiens) (UniProt P03372); assay: qHTS assay to identify small molecule agonists of the estrogen receptor alpha (ER-alpha) signaling pathway using the BG1 cell line (AID 743079); note: nearly all actives have a fitted effect of over 20% in size
[38] = qHTS assay to identify small molecule antagonists of the estrogen receptor alpha (ER-alpha) signaling pathway using the BG1 cell line (AID 743080; calls by dose curve;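 note: BG1 cells stimulated with 17beta-estradiol alongside compound; series mostly up to about 70 µM; nearly all actives have a fitted effect of over 25% in size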)
In short: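 BG1Luc4E2, endogenous ER-alpha, 4xERE-luc; 5 d charcoal-stripped FBS, phenol red free; 24 h plating; cpd + 17beta-estradiol 21.5 h, 37 C/5% CO2; CellTiter-Fluor viability 30 min, then ONE-Glo luciferase 30 min RT.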

Measured: Potency

C[C@@H]1[C@@H]2Cc3ccc(O)cc3[C@@]1(C)CCN2CCc1ccccc1
active: [18] 3.81 µM | [19] 9.57 µM | [20] 7.6 µM | [21] 60.4 µM | [22] 53.8 µM | [27] 8.53 µM
not listed: [28] | [29] | [30] | [31] | [32] | [33] | [34] | [35] | [36] | [37] | [38]
inactive: all other assays above

O=C(O)Cc1ccccc1Nc1c(Cl)cccc1Cl
inactive: [28] | [29] | [30]

CC(C)C[C@H]1C(=O)N2CCC[C@H]2[C@]2(O)O[C@](NC(=O)[C@@H]3C[C@@H]4c5cccc6[nH]cc(c56)C[C@H]4N(C)C3)(C(C)C)C(=O)N12
active: [18] 29.8 µM | [19] 23.7 µM | [20] 29.8 µM | [21] 29.8 µM | [22] 29.8 µM
not listed: [3] | [4] | [6] | [10] | [17] | [25] | [27] | [28] | [29] | [30]
inactive: all other assays above

Source: PubChem BioAssay (Tox21)
